Records with an inconclusive call do not appear. Activity calls are given as the source filed them. Calls come from the whole dose curve; as a rule, active = well fitted inhibition curve with a large enough effect; inconclusive = small, poorly fitted or top-dose-only effect, or effect the other way; inactive = flat fitted curve, though single readings scatter.
Experiment: Secondary Assay for General miRNAs Modulators and/or Inhibitors/Activators of miR-21: miR-30 Firefly Luciferase Assay
Details: HeLa miR-30 FLuc reporter, luminescence, 48 h; series mostly up to 38.3 µM; activity change, negative = inhibition: at the top concentration
Source text: MLSCN Grant: 1 R21 NS059478-01 Assay Provider: Qihong Huang, The Wistar Institute NCGC Assay Overview: MicroRNAs (miRNAs) are endogenously encoded small (~20-25 nucleotides), nonprotein-coding RNAs that are involved in post-transcriptional repression of target messenger RNAs (mRNAs) (Le and Hannon, 2004). Estimated to be involved in the regulation of 30% of all protein-coding mRNAs (Filipowicz et al., 2008), miRNAs play a significant role in many biological processes including cellular differentiation and tissue development (Ghildiyal and Zamore, 2009). […] Compounds active in the miR-21 FLuc assay were clustered using Leadscope and active chemical series were prioritized based on chemical properties, potential for medicinal chemistry optimization, and SAR. Within each chemical series, representative compounds were re-acquired to test for activity in a secondary assay based on the quality of their CRC, efficacy, and potency. The secondary assay to determine if compounds active in the miR-21 FLuc assay were potentially specific for miR-21 and were not general modulators of the miRNA pathway was another cell-based FLuc reporter gene assay, this time targeting miR-30. Compounds found active in both the miR-21 FLuc and miR-30 FLuc assays are not considered miR-21 specific compounds, and may be general miRNA modulators.
NCGC Assay Protocol Summary: Reagents: HeLa cells stably expressing firefly luciferase (FLuc) under the control of a CMV promoter (upstream) and a miR-30 binding sequence directly downstream of the gene. These cells also stably express miR-30. Control compounds used were compound C3 (provided by collaborator), N6-phenyladenosine (MP Biomedicals, 0215379625), and DMSO. Assay Summary: 6uL of HeLa miR-30-FLuc cells in assay buffer (DMEM, Invitrogen #21063-029; 10% FBS, HyClone #SH30071.03) were dispensed at 1000cells/well (1.7 x 10^5 cells/mL) into Greiner solid-white TC-treated 1536-well plates using a Multidrop Combi (Thermo Fisher Scientific). Plates were incubated for one hour at 37 degree Celsius, 95% humidity, 5% CO2. These assay plates were then treated with 23nL of compound or DMSO using a Kalypsys pin tool, which allows for delivery of a 24-point titration of each compound to the assay plate, with a final compound concentration ranging from approximately 40uM to 5pM. Assay plates were then incubated for 48 hours. After incubation, plates were allowed to come to RT for one hour prior to delivery of 3uL of 3X luciferase detection reagent. After a 15 minute incubation to allow for cell lysis, luciferase activity was measured using a ViewLux CCD imager (PerkinElmer), with an average exposure time of 2-12 seconds. Keywords: NIH Roadmap, MLPCN, MLSMR, qHTS, miR-21, miR-30, microRNA, firefly luciferase, FLuc.

Compound	activity change, negative = inhibition	Potency
CCCn1c(=O)c2sccc2n2c(CCCC(=O)Nc3ccc(Oc4ccc(Cl)cc4)cc3)nnc12	19.4% (inactive)	
COc1nc(Nc2cccc(C(F)(F)F)c2)nc(OC)n1		22.5 µM (active)
O=C(CSc1nnc(-c2ccc(C(F)(F)F)cn2)o1)Nc1cccc(Cl)c1		2.83 µM (active)
O=C(Nc1nnc(S(=O)(=O)N2CCCC2)s1)c1ccc(F)cc1	-22.3% (inactive)	
CSc1nsc(SCC(=O)Nc2ccc(F)cc2F)n1		12.6 µM (active)
Cc1ccc(-n2nnc(-c3nc(-c4cccs4)no3)c2N)cc1C		2.52 µM (active)
COc1ccc(CNc2n[nH]c(-c3ccco3)n2)cc1OC	-23.9% (inactive)	
Nc1c(-c2nc(-c3cccs3)no2)nnn1-c1cccc(F)c1		0.283 µM (active)
Cc1ccc(-c2nsc(SCC(=O)Nc3ccc4c(c3)OCO4)n2)cc1		11.3 µM (active)
COc1ccc(OCC(=O)Nc2ccc(-c3nc4cc(C)c(C)cc4o3)cc2)cc1		0.798 µM (active)
COc1ccc(NC(=O)CSc2nc(SC)ns2)c(OC)c1		5.04 µM (active)
COCC(=O)Nc1c(C(=O)Nc2ccc3c(c2)OCCO3)oc2ccccc12		0.634 µM (active)
Cc1ccc(Nc2ncnc(N)n2)cc1C		10 µM (active)
NC(=O)c1ccccc1NC(=O)c1ccc(-c2ccc(Br)cc2)o1		1.13 µM (active)
Cc1ccc(CNc2nc3nc(C)c(Cl)c(C)n3n2)cc1		6.34 µM (active)
Cc1ccccc1Nc1nc(N)nc(CN(C)c2ccccc2)n1		12.6 µM (active)
O=C(CSc1nnc(-c2ccc(O)cc2)o1)Nc1ccccc1Br		1.13 µM (active)
Cc1cccc(-n2nnc(-c3nc(-c4cccs4)no3)c2N)c1		0.798 µM (active)
COc1ccc(-c2nc(SCc3ccccc3)n(S(C)(=O)=O)n2)cc1		11.3 µM (active)
CC(=O)Nc1nc2c(C)cc(NC(=O)C3CCCCC3)cc2s1		1.26 µM (active)

Compound	activity change, negative = inhibition	Potency
N#Cc1cc2cc3c(cc2nc1SCC(=O)N1CCOCC1)OCO3		0.798 µM (active)
CCc1ccc(-n2nnc(-c3nc(-c4cccs4)no3)c2N)cc1		1.42 µM (active)
Cc1cccc(-c2nsc(SCC(=O)Nc3ccc4c(c3)OCO4)n2)c1		22.5 µM (active)
COc1ccc(NC(=O)c2ncn(-c3ccccc3)n2)cc1Cl		14.2 µM (active)
CCc1nonc1NC(=O)c1oc2ccccc2c1C		12.6 µM (active)
CC(C)C(=O)Nc1nc2c(s1)CC(C(C)(C)C)CC2 (stereo not given)		0.895 µM (active)
Cc1ccc(CNc2nc(-c3ccco3)nn2S(C)(=O)=O)cc1		2.83 µM (active)
Cc1c(-c2nsc(NC(=O)c3cccs3)n2)nnn1-c1ccc(F)cc1		0.895 µM (active)
Cc1ccc(-c2nc(NCc3ccco3)n(S(C)(=O)=O)n2)cc1		11.3 µM (active)
Cc1cccc(-n2nnc(-c3nc(-c4cccs4)no3)c2N)c1C		0.159 µM (active)
Cc1ccc2c(C)c(C(=O)N(C)C(C)c3ccncn3)oc2c1C (stereo not given)		22.5 µM (active)
Nc1c(-c2nc(-c3ccncc3)no2)nnn1CC(=O)Nc1ccccc1	-3.22% (inactive)	
COc1ccc(NC(=O)CSc2nnc(-c3cccs3)o2)cc1		3.56 µM (active)
Cc1cc(C)c2c(N)c(C(=O)Nc3ccccc3F)sc2n1		1.79 µM (active)
Cc1cc(C)cc(NC(=O)CSc2nnc(-c3ccccc3C)o2)c1		11.3 µM (active)
COc1ccc(CNc2nc(-c3ccco3)nn2C(=O)CC(C)C)cc1		11.3 µM (active)
COc1ccccc1NC(=O)C/C(C)=N/NC(=O)c1ccccn1	-7.18% (inactive)	
Cc1cc(SCC(=O)Nc2nsc(-c3ccc(C(C)(C)C)cc3)n2)nc2ccccc12		2 µM (active)
COc1ccc(-c2nnc(SCC(=O)Nc3cccc(F)c3)s2)cc1		8.95 µM (active)
Nc1c(C(=O)Nc2ccccc2Br)sc2nc(-c3cccs3)ccc12	9.39% (inactive)	

Reference: PubChem BioAssay AID2507 (National Center for Advancing Translational Sciences (NCATS), 2010)
